PKA-R2B act: activates the human PKA-R2B holoenzyme complex; P22694+P31323; activation, % at 11.4 µM; AID 504700; PKA-R2B holoenzyme dissociation, Cy5-IP20 fluorescence polarization; R2B truncated from residue 108, S112A mutant; 0% DMSO only, 100% 113 µM cGMP; 340,000 tested, 0.079% active;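 active = activation above a cutoff set at the mean over all compounds plus 3 SD, cut at about 18% in these data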;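 also: higher means more holoenzyme dissociation and a rise in polarization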
V-ATPase pH: alters yeast V-ATPase proton transport | 350,000 tested, 0.37% active | response, % at 10 µM | AID 504577 | S. cerevisiae, pHLuorin cytosolic pH fluorescence; in the data active = response mostly above about 7.3%, no sharp cut-off; inactive = mostly below about 5.4%; also: actives read high
PolyA inhibitor: yeast polyadenylation inhibition; S. cerevisiae SKY197-pL101 polyadenylation reporter, beta-gal luminescence; efflux-impaired pdr1/pdr3 knockout yeast; score 100 = 6 SD above DMSO; activity score, % at 12 µM; 300,000 tested, 0.02% active;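 active = lowest replicate activity score at least 50, where 100 means six control SD above control mean; inconclusive = lowest score under 50 but half or more replicates reach 50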;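 also: yeast exposed to compound for 9 h at 30 °C; higher score means more reporter readthrough which indicates perturbed polyadenylation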
CR mimetic SO: caloric restriction mimetics inhibiting age-related superoxide in yeast; S. cerevisiae aged cells, superoxide DHE fluorescence; stronger effect = lower value; superoxide response (% of plate mean), % at 10 µM; 330,000 tested, 0.18% active; AID 2690;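 active = superoxide response under a set limit, about three screen SD below normal, cut at about 65% in these data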;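 also: yeast aged for seven days with compound at 30 °C before DHE staining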
GASC-1 inh: inhibitors of human GASC-1 (JMJD2C) demethylase. Q9H3R0. GST-JMJD2C(1-420) H3K9me3 demethylation, DELFIA europium. inhibition, % at 2.35 µM. 330,000 tested, 0.069% active. AID 2099;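 active = more than half of a compound's replicate wells show inhibition beyond 50%, single wells judged on their own value; inconclusive = some, but no more than half, of replicates pass 50% inhibition; inactive = no replicate passes 50% inhibition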;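 also: signal counts dimethyl H3K9 product captured on neutravidin plate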
Target sequence (Q9H3R0 1-420 limits assumed): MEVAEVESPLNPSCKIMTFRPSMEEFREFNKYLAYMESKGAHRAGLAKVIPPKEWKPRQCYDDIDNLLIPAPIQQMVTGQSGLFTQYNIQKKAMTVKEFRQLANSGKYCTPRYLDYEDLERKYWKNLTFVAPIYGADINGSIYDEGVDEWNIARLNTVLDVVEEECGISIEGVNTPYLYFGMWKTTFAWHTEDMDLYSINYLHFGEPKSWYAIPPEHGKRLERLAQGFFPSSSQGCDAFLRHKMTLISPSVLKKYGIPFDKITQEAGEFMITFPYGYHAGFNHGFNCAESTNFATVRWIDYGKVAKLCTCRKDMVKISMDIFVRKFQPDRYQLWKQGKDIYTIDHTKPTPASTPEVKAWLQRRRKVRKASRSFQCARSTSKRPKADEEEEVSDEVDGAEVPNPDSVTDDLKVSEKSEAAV
PKA-R1A act: activates the PKA-R1A holoenzyme complex. P00514+P68181. PKA-R1A dissociation, Cy5-IP20 fluorescence polarization; scaled: DMSO 0%, 113 µM cGMP 100%. activation, % at 11.4 µM. 340,000 tested, 0.083% active;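 active = percent activation above the mean of all tested compounds plus 3 SD, cut at about 19% in these data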;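 also: higher means more PKAc released from R1A so a rise in polarization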
CR mimetic CP: confirmation of caloric restriction mimetics inhibiting yeast age-related superoxide | shares compounds with CR mimetic SO | S. cerevisiae aging, superoxide DHE fluorescence; stronger effect = lower value | superoxide response (% of plate), % at 10 µM | 850 tested, 1% active | AID 434994;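 active = superoxide signal below 65% of the plate average of sample wells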;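 also: cells aged with compound for 7 days at 30 degrees C before staining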
DHE fluor count: counter-screen for compounds affecting DHE oxidation and fluorescence in yeast; shares compounds with CR mimetic SO; S. cerevisiae BY4741, flow cytometry; stronger effect = lower value; fluorescence response, % at 10 µM; 850 tested, under 10 active; AID 435000;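 active = fluorescence response below 15%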;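 also: lower means stronger quenching of DHE signal or ROS scavenging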
A number is an active result; n = inactive; u = inconclusive; x = not tested or not shown. Most compounds without a hit are left out; they make up all but 0.78% or so of the library.

SMILES	PKA-R2B act	V-ATPase pH	PolyA inhibitor	CR mimetic SO	GASC-1 inh	PKA-R1A act	CR mimetic CP	DHE fluor count
CN1CCN(C(=O)OCCOCCOC(=O)N2CCN(C)CC2)CC1	n	n	x	x	x	n	x	x
COC(=O)CN(c1ccc(C)cc1)S(=O)(=O)c1ccc(F)cc1	n	n	n	50	n	n	n	n
CC(=O)C(C(C)=O)C(c1ccccc1)c1nc2ccccc2[nH]c1=O (stereo not given)	n	n	n	n	n	n	x	x
CSc1ccc(-c2c(C#N)c(N)nc3c2CCCC3)cc1	n	n	n	64	n	n	n	n
O=C(Nc1cccc(F)c1)Nc1ccnn1C1CCN(C(=O)c2cscn2)CC1	n	n	n	n	n	n	x	x
CCOc1cc(C(=O)OCC(=O)Nc2ccc(SC(F)F)cc2)cc(OCC)c1OCC	n	n	n	39	n	n	n	n
CCOc1ccc(N/C(SC)=C(/C#N)C(N)=O)cc1	n	n	n	n	n	n	x	x
CCc1c(C)nc2c(-c3ccccc3)c(-c3ccccc3)[nH]n2c1=O	n	n	n	n	n	n	n	n
NC(=O)c1ccsc1NC(=O)CSc1nnc(Nc2ccccc2)s1	n	n	n	n	n	n	x	x
COc1cccc(NC(=O)CN(C)C(C)C(=O)NC(C)c2ccc(Cl)cc2Cl)c1 (stereo not given)	n	n	x	x	x	n	x	x
C=CCN=C1S/C(=C/c2ccc([N+](=O)[O-])cc2)C(=O)N1CC=C	n	n	n	60	n	n	n	n
O=C(COn1nnc2ccc(C(F)(F)F)cc21)Nc1nnc(-c2ccccc2)o1	n	n	n	60	n	n	n	n
Cc1cccc(-n2ncc3c(N4CCOCC4)ncnc32)c1	n	n	n	n	n	n	n	n
CCOC(=O)NC(=O)/C(C#N)=N\Nc1ccc(Cl)cc1	n	n	n	n	n	n	n	n
CCOC(=O)c1ccccc1N/C=C/C(=O)c1cccs1	n	n	n	63	n	n	n	n
O=C(COc1ccccc1F)NCCc1ccc2c(c1)OCCO2	n	n	x	n	n	n	x	x
COC(=O)CN(c1ccccc1)S(=O)(=O)c1ccccc1	n	n	n	n	n	n	n	n
COc1cccc(N2CC(C(=O)Nc3nnc(SCC(=O)Nc4ccc(NC(C)=O)cc4)s3)CC2=O)c1 (stereo not given)	n	n	n	n	n	n	x	x
CCOCc1c(C(=O)NCc2ccccc2CN2CCCC2)oc2ccccc12	n	n	x	n	n	n	x	x
CCOc1ccc(N/N=C(/C#N)C(N)=O)cc1	n	n	n	46	n	n	n	n
O=C(Nc1ccc2cccnc2c1)c1ccc(Br)cc1	n	n	n	n	n	n	x	x
COc1ccc(S(=O)(=O)N2CCC3(CC2)CC(=O)c2ccccc2O3)cc1C	n	n	n	65	n	n	n	n
COCCNC(=S)Nc1cc2oc3ccccc3c2cc1OC	n	n	n	n	n	n	x	x
COc1ccc2nc3ccccc3nc2c1NC(=O)c1ccccc1Cl	n	n	n	53	n	n	n	n
Cc1ccccc1C(=O)Nc1ccnn1C1CCN(Cc2ccc(CO)o2)CC1	n	n	n	n	n	n	x	x
SMILES	PKA-R2B act	V-ATPase pH	PolyA inhibitor	CR mimetic SO	GASC-1 inh	PKA-R1A act	CR mimetic CP	DHE fluor count
Cc1ccc(Cn2nnc3c(=O)[nH]c(C4CCN(S(=O)(=O)c5ccccc5F)CC4)nc32)cc1	n	n	n	n	n	n	x	x
Cc1cccc(-c2cc3nc(-c4ccccc4)cc(=O)n3[nH]2)c1	n	n	n	n	n	n	n	n
CCn1c2ccc(/C(C)=N\O)cc2c2cc(/C(C)=N\O)ccc21	n	n	n	n	n	n	n	n
COc1ccccc1N1CCN(S(=O)(=O)c2cn(C)cn2)CC1	n	n	n	65	n	n	n	n
CCSc1nnc(C)c(=O)n1COC(=O)c1ccc(S(=O)(=O)N2CCCC2)cc1	n	n	n	51	n	n	n	n
CN(CC(=O)Nc1c(Cl)cccc1Cl)C(=O)c1ccccc1SCC(=O)N1CCCC1	n	n	n	n	n	n	x	x
COc1ccc(CC(=O)N(Cc2ccccc2)c2cccc(C)c2)cc1OC	n	n	n	64	n	n	n	n
